In PubChem BioAssay AID1724 (National Center for Advancing Translational Sciences (NCATS), 2009):
Inconclusive results are not listed. The source made the active and inactive calls. Calls come from the whole dose curve; as a rule, active = well fitted inhibition curve with a large enough effect; inconclusive = small, poorly fitted or top-dose-only effect, or effect the other way; inactive = no such curve, though single readings can be large or run the other way.

Assay: Confirmation Concentration-Response Assay for Inhibitors of the ERK Signaling Pathway using a Homogeneous Screening Assay
Conditions: HEK293 cells, hormone-stimulated phospho-ERK AlphaScreen; series mostly up to 40.9 µM
Text: qHTS Assay for Inhibitors of the ERK Signaling Pathway using a Homogeneous Screening Assay
NIH Chemical Genomics Center [NCGC]
NIH Molecular Libraries Screening Centers Network [MLSCN]
Assay Submitter (PI): Dr. Wei Zheng, NCGC/NIH
The Ras/extracellular-signal-regulated kinase (ERK) mitogen activated protein (MAP) kinase signaling pathway (ERK1/2 cascade) plays is a key role in transmitting signals from the cell surface to the nucleus (Nishida and Gotoh 1993; Chang and Karin, 2001). The cascade is initiated by the small G-protein Ras, which recruits Raf […], where activation occurs. Alternatively, this pathway can be activated by elevating intracellular cAMP.
Activation of the ERK pathway is essential in increased cell division and cell survival. Sustained and constitutive activation of the ERK pathway, however, has been linked to uncontrolled cell proliferation, increased cell survival, and tumor progression. Thus, the ERK has been as an attractive target for cancer chemotherapy in the past few years (Sebolt-Leopold and Herrera, 2004). Given its physiological and pathological importance, assessment of ERK phosphorylation has been broadly performed in both basic research and drug discovery. Most assays for the measurement of ERK phosphorylation use the antibody-based detection methods, such as western blot and ELISA. These assays require multiple reagent additions with cell wash steps and are not suitable for high-throughput screening.
The current cell-based ERK phosphorylation assay was performed using AlphaScreen platform. AlphaScreen is a two bead-based proximity-dependent chemical energy transfer luminescent assay platform. The assay reagents (ERK SureFire(TM) kit) were supplied from TGR BioSciences (Australia). In the presence of specific antibodies, phosphorylated ERK will bring "donor" and "acceptor" beads to a proximity range (<200 nm), and subsequently lead a chemical luminescent reaction upon exciting donor beads with 680 nm laser. To exclude the assay-related false positives, we used a biotinylated rabbit IgG to perform counter-screen. The biotinylated antibody mimics the phosphorylated ERK1/2 for bringing streptavidin coated beads and protein-A coated beads to a proximity range for the AlphaScreen detection.
NCGC Assay Protocol Summary:
HEK293 cells stably expressing type-1 vasopressin receptor (V1b) were maintained in DMEM medium (Invitrogen, Carlsbad, CA) at 37C under a humidified atmosphere containing 5% CO2 and 95% air. The medium contained 10% FBS, 2 mM L-glutamine, non-essential amino acid, pyruvate and 50 U/ml penicillin and 50 ug/ml streptomycin (Invitrogen). The aliquots of frozen cells were stored at -135C and used for the compound screening. All compounds were screened as titrations from 0.6 nM to 46 uM final concentration. Vasopressin was used to stimulate the ERK phosphorylation pathway. The ERK phosphorylation in cells was determined using an AlphaScreen assay kit provided by PerkinElmer. Data were normalized to the controls for basal activity (DMSO only) and 100% activation (25 nM vasopressin). AC50 values were determined from concentration-response data modeled with the standard Hill equation.
(1) Seed 4 ul/well of resuspended frozen HEK293 cells containing 2000 cells in white 1536-well plates for overnight with 1% FBS at 37C under a humidified atmosphere containing 5% CO2 and 95% air.
(2) Add 23 nL compounds in DMSO solution. The final titration was 0.6 nM to 46 uM.
(3) Incubate at 37C for 30 min.
(4) Dispense 0.5uL vasopressin (25 nM in final)
(5) Incubate at 37C for 5 min.
(6) Dispense 0.5uL of 1:2 diluted 5x lysis buffer.
(7) Incubate at 37C for 10 min.
(8) Dispense 1.5uL of mixture of activation buffer and reaction buffer with AlphaScreen beads (streptavidin donor beads and protein-A acceptor beads, 10 ng/well for each).
(9) Incubate at room temperature for 5 hr.
(10) Detect the assay plate in an EnVision plate reader (PerkinElmer) using the AlphaScreen detection mode.
[…]

Potency, active:
COc1ccc(CC(=O)Nc2cccc(-c3nnc(-c4cccc(C)c4)o3)c2)cc1OC 4.47 µM, O=S(=O)(c1ccccc1)N1CCN(c2cc(-c3ccccc3)nc3ncnn23)CC1 31.6 µM, COc1cc(C(=O)Nc2nc(-c3cccs3)cs2)cc(OC)c1OC 12.6 µM, COc1ccc(C(=O)c2ccc(Cl)c([N+](=O)[O-])c2)cc1 12.6 µM, Cn1c(=O)cc(Nc2ccccc2)c2c(=O)n(-c3ccccc3)c(=O)n(-c3ccccc3)c21 8.91 µM, COC(=O)c1cc(-c2ccc(OC)c(OC)c2)on1 7.08 µM, CCCC(=O)N1CCN(c2ccc(NC(=O)c3cc4ccccc4o3)cc2Cl)CC1 7.94 µM, CNc1cccc2c1C(=O)c1ccccc1C2=O 14.1 µM, O=C(c1cccs1)c1no[n+]([O-])c1C(=O)c1cccs1 2 µM, C=CS(=O)(=O)c1ccc(Oc2ccc(S(=O)(=O)C=C)cc2)cc1 7.08 µM, COc1ccc(CNc2ncnc3ccc(-c4cccc(NS(C)(=O)=O)c4)cc23)c(OC)c1 15.8 µM, Cc1nc2ccccc2c2oc(C(=O)N3CCc4ccccc4C3)cc12 25.1 µM, CN(C)c1ccc(Nc2c3c4c(cccc4n(C)c2=O)C(=O)c2ccccc2-3)cc1 14.1 µM, COc1ccc(C(=O)OC(COc2ccccc2)Cn2ccnc2)cc1 (stereo not given) 15.8 µM, N#CC(=C(/N)Sc1ccccc1N)/C(C#N)=C(/N)Sc1ccccc1N 0.501 µM, CCOC(=O)c1ccc(NC(=O)c2ccc(C)c(S(=O)(=O)N3CCOCC3)c2)cc1 8.91 µM, CC1(C)OC(c2ccccc2)=C/C(=C/C=C2C(=O)c3ccccc3C2=O)O1 14.1 µM, O=C(Nc1nc(-c2ccccc2)cs1)c1ccc(N2CCOCC2)c([N+](=O)[O-])c1 7.08 µM, COc1ccc(N=C2C(=Nc3ccc(OC)cc3)N(c3ccc(N(C)C)cc3)C(=S)N2c2ccc(OC)cc2)cc1 5.62 µM, COc1ccc(N=C2C(=Nc3ccc(OC)cc3)N(c3ccccc3)C(=S)N2C(=O)c2ccc(Cl)cc2)cc1 3.16 µM, c1ccc(-c2csc(-c3nc4ccccc4[nH]3)n2)cc1 35.5 µM, COc1ccc(CC(=O)Nc2cccc(-c3nnc(-c4ccc(C)cc4)o3)c2)cc1OC 5.62 µM, COc1ccc(C2=Nn3c(nnc3-c3ccccc3OC)SC2)cc1OC 2.24 µM, C=C[C@@]1(C)CC(=O)[C@@]2(O)[C@@]3(C)[C@@H](O)CCC(C)(C)[C@@H]3[C@H](OC(=O)CCN(C)C)[C@H](OC(C)=O)[C@@]2(C)O1 0.282 µM

Potency, inactive:
CCCNc1ncnc2sc(C)c(C)c12, CCCN(CCC)S(=O)(=O)c1cccc(C(=O)Nc2ccc3c(c2)OCO3)c1, CN(C)c1cc2c(Nc3ccc4c(cnn4Cc4ccccc4)c3)ncnc2cn1, CC(=O)N1CCC(=NNc2nc3ccccc3s2)CC1, Cc1noc(NS(=O)(=O)c2ccc(NC(=O)COc3ccc(Cl)cc3Cl)cc2)c1C, O=C(Nc1nccs1)c1cc2sccc2n1Cc1ccc(F)cc1, Cc1cc(-c2ccccc2)n(-c2cc(N/N=C/c3ccccc3O)ncn2)n1, O=C1c2ccc(O)c(O)c2C(=O)c2c(O)ccc(O)c21, C=C[C@]1(C)CC(=O)[C@@]2(O)[C@@]3(C)C(O)CCC(C)(C)C3C(O)C(OC(C)=O)[C@@]2(C)O1 (stereo not given in full), CC(/C=C/c1ccccc1)=N\Nc1ccccc1[N+](=O)[O-], Cc1ccc(Nc2ncnc3sc(C)c(C)c23)cc1, CCOc1ccc(/C(O)=C2/C(=O)C(=O)N(c3ncccn3)C2c2ccccc2)cc1 (stereo not given), COc1cc2ncnc(Nc3cccc(Cl)c3)c2cc1OC, c1ccc(Oc2nc(NCc3ccco3)nc(NCc3ccco3)n2)cc1, COc1cccc(/C=N/Nc2cc(-n3nc(C)cc3-c3ccccc3)ncn2)c1O, Cc1ccc(NNc2c(C)nc3ccccc3nc2=O)cc1
